# Results from the supplement of paper PMC7156485.
# Legend:
# Settings in all cases: concentration: 10 µM; 24 h
# HCC1569 [1] = experiment: cell number relative to DMSO (% of DMSO); higher = more cells (less growth inhibition / toxicity)
# Procedure, shortened: (§1)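 H1.0 nuclear intensity or cell number is expressed as percent of the plate control, with the median of replicates taken. HCC1569 and TDF cells were treated with compounds at 10 µM for 24 h at 37 °C, in triplicate, then fixed and immunostained for H1.0 with DAPI as a nuclear stain. HCC1569 values were smoothed to correct for positional effects.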
# TDF [2] = experiment: as above
# Procedure, shortened: as §1
# TDF [3] = experiment: H1.0 immunofluorescence intensity relative to DMSO (% of DMSO); higher = stronger H1.0 induction, active = 120 or more
# Procedure, shortened: as §1
# HCC1569 [4] = experiment: H1.0 immunofluorescence intensity relative to DMSO (% of DMSO); higher = stronger H1.0 induction, active = 140 or more
# Procedure, shortened: as §1
# 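Throughout, for H1.0 immunofluorescence intensity relative to DMSO: TDF is a line of transformed human dermal fibroblasts of mesenchymal origin.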
# 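Throughout, for cell number relative to DMSO: TDF denotes transformed human dermal fibroblasts of mesenchymal origin.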
Compound,cell number (HCC1569 [1]),cell number (TDF [2]),H1.0 immunofluorescence intensity (TDF [3]),H1.0 immunofluorescence intensity (HCC1569 [4])
"C[C@H](CCC(=O)O)[C@H]1CC[C@H]2[C@@H]3C[C@H](O)[C@@H]4C[C@H](O)CC[C@]4(C)[C@H]3CC[C@]12C [(3alpha,5beta,6alpha)-3,6-dihydroxycholan-24-oic acid]",101,98.6,97.3 (inactive),106 (inactive)
Cc1scc2c1N(C(=O)CN1CCN(C)CC1)c1ccccc1NC2=O.Cl.Cl [Telenzepine dihydrochloride],107,94,99.8 (inactive),104 (inactive)
CCNC(=O)C1OC(n2cnc3c(NCc4ccccc4)ncnc32)C(O)C1O (configuration not stated) [N6-Benzyl-5'-N-ethylcarboxamidoadenosine],77,57.3,103 (inactive),114 (inactive)
COc1cc(Br)c(CC2c3cc(OC)c(OC)cc3CCN2C)cc1OC (racemic),99.7,98.5,97.8 (inactive),97.6 (inactive)
CC1C(NC(=O)C(=NOC(C)(C)C(=O)O)c2csc(N)n2)C(=O)N1S(=O)(=O)O (configuration not stated) [Aztreonam],105,105,93.1 (inactive),103 (inactive)
CNc1cc2c(Nc3cccc(Br)c3)ncnc2cn1,87.2,95.7,91.3 (inactive),135 (inactive)
CC(=O)Nc1nnc(S(N)(=O)=O)s1 [Acetazolamide],104,106,86.9 (inactive),83.3 (inactive)
COc1ccc(C2CC(c3ccccc3)=NN2c2ccc(S(N)(=O)=O)cc2)cc1 (configuration not stated),95.8,97.9,91.3 (inactive),114 (inactive)
